# Assay outcomes as filed in PubChem.
# The list is not random: actives were taken first. Their share in the collection is about 0.4%.
# UDG counter: counter-screen for AID inhibitors: uracil-DNA glycosylase inhibition; FRET deamination/UDG coupled assay, UDG read, 4 h; Potency, µM (top dose mostly 115 µM), for inactives: at the top dose activity change, negative = inhibition, hits mostly inhibitors; 0.14% of 91,000 active; further: nearly all actives have a fitted effect of over 65% in size
# AID inhibitor: blocks human AID cytidine deaminase activity; 0.32% of 91,000 active; Q9GZX7; Potency, µM (doses to about 115 µM), most hits filed as inhibitors; AID deamination FRET fluorescence, UDG-coupled, 4 h; AID 1347428; further: nearly all actives have a fitted effect of over 25% in size
# * = called active by the depositor; i = inactive; u = inconclusive. The call rests on the fitted dose curve; in most records, active means well fitted curve in the direction sought with a large enough effect; inconclusive means small, poorly fitted or top-dose-only effect, or another doubt; inactive means no such curve, though single readings can be large; an effect the other way counts as inactive or inconclusive. On the % scale 0 is the no-effect control and ±100 the full control effect; potency means the concentration at half of the fitted maximal effect.
SMILES,UDG counter,AID inhibitor
Cc1cccc(C)c1-n1nnnc1C1(NC(C)C)CCCCC1,0%,i
CCCCC/C=C\C/C=C\C/C=C\C/C=C\CCCC(=O)NCC(=O)O,7%,79µM*
CCCC12CN3CC(C)(CN(C1)C3c1c(C)[nH]c(=O)[nH]c1=O)C2=O (configuration not stated),-29%,10µM*
Cc1cccc(/C=C/c2nc3ccccc3c(=O)n2-c2cccc(O)c2)c1,1%,i
CC12CCC3C(CCC4C/C(=N\O)CCC43C)C1CCC2O (configuration not stated),3%,i
NCCc1cccc(N)n1,-1%,i
CN(N=O)c1ccc(O)c(O)c1,-7%,25µM*
OCC1CN2CCC1CC2 (configuration not stated),6%,i
COC1C(O)C(C)OC(OC2CCC3(C)C(CC[C@@H]4[C@@H]3CCC3(C)C(C5=CC(=O)OC5)C(O)CC43O)C2)C1O (some centres not stated),6%,i
O=c1c2ccccc2nc(/C=C/c2cccc3ccccc23)n1-c1ccccc1Cl,89µM*,u
C[C@@H]1[C@@H]2Cc3ccc(O)cc3[C@@]1(C)CCN2CC1CC1,0%,i
COc1ccc2[nH]c(C)c(CCNCCC3=C(C)CCCC3(C)C)c2c1,-3%,i
Cc1ccccc1-n1c(/C=C/c2ccccc2F)nc2ccccc2c1=O,-11%,i
NC(Cc1cc(O)c(O)cc1O)C(=O)O (configuration not stated),-2%,14µM*
COc1ccc2c(c[n+](C)c3c4cc5c(cc4ccc23)OCO5)c1OC,-18%,40µM*
N#Cc1ccc(NC(=O)CSc2ccc3c(c2)OCCCO3)cc1Cl,11%,i
C/C(=C\c1cn(C)c2ccccc12)[N+](=O)[O-],-11%,i
CCCCC12CN3CC(C)(CN(C1)C3c1ccccn1)C2=O (configuration not stated),2%,i
